Measured values as given in the supplement of paper PMC12494721.
Structures can show the parent of a compound that is named as a salt.

Legend:
Conditions in all cases: incubation time: 27 h, anaerobic, 37 °C;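 for the amine columns active = adjusted P below 0.05 in both replicates with a change the same way and a mean fold change under 0.8 or over 1.25; inactive = the rest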
[1] = system: Clostridium sporogenes DSM 1664; test: growth (OD595) fold change vs plate DMSO controls (fold change (ratio)); higher = more growth
How it was run: (§1)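 Growth is expressed as the fold change relative to the median of the DMSO control wells on each plate. Cultures in mGAM were grown anaerobically in 96-well plates for 27 h at 37 °C, shaken, and read at 595 nm. Readings were blank-subtracted, corrected for compound background with 20 µM compound solutions in water, and converted to OD with a calibration factor of 5. Fold changes above 1.5 were set to NA, and each value is the mean of 2 biological replicates.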

Escherichia coli IAI1 [2] = test: as above
How it was run: as §1

[3] = system: Klebsiella aerogenes DSM 30053; test: as above
How it was run: as §1

[4] = system: Ruminococcus gnavus DSM 108212; test: as above
How it was run: as §1

[5] = system: Klebsiella aerogenes DSM 30053; test: fold change of Histamine concentration vs plate DMSO controls (fold change (ratio)); higher = more amine produced, active = hit call of the paper (significant change in both replicates, either direction)
How it was run: (§2)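 Amines were quantified by LC–triple-quadrupole MS in dynamic MRM mode against external calibration curves, with drift correction within each batch. The samples were whole anaerobic mGAM cultures of four gut bacterial strains, grown for 27 h at 37 °C in 80 µL wells and extracted with cold acetonitrile/methanol with 0.1% formic acid, then centrifuged. Values are reported as fold change over DMSO controls on the same plate. The mean of 2 biological replicates is given.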

[6] = system: Clostridium sporogenes DSM 1664; test: fold change of Tryptamine concentration vs plate DMSO controls (fold change (ratio)); higher = more amine produced, active = hit call of the paper (significant change in both replicates, either direction)
How it was run: as §2

[7] = system: Ruminococcus gnavus DSM 108212; test: as above
How it was run: as §2

Escherichia coli IAI1 [8] = test: fold change of Putrescine concentration vs plate DMSO controls (fold change (ratio)); higher = more amine produced, active = hit call of the paper (significant change in both replicates, either direction)
How it was run: as §2

[9] = system: Klebsiella aerogenes DSM 30053; test: as above
How it was run: as §2

Escherichia coli IAI1 [10] = test: fold change of Cadaverine concentration vs plate DMSO controls (fold change (ratio)); higher = more amine produced, active = hit call of the paper (significant change in both replicates, either direction)
How it was run: as §2

[11] = system: Klebsiella aerogenes DSM 30053; test: as above
How it was run: as §2

[12] = system: Ruminococcus gnavus DSM 108212; test: fold change of 2-Phenylethylamine concentration vs plate DMSO controls (fold change (ratio)); higher = more amine produced, active = hit call of the paper (significant change in both replicates, either direction)
How it was run: as §2

SMILES	growth [1]	growth (Escherichia coli IAI1 [2])	growth [3]	growth [4]	fold change of Histamine concentration [5]	fold change of Tryptamine concentration [6]	fold change of Tryptamine concentration [7]	fold change of Putrescine concentration (Escherichia coli IAI1 [8])	fold change of Putrescine concentration [9]	fold change of Cadaverine concentration (Escherichia coli IAI1 [10])	fold change of Cadaverine concentration [11]	fold change of 2-Phenylethylamine concentration [12]
CCC1NC(=O)c2cc(S(N)(=O)=O)c(Cl)cc2N1 (centres undefined) [Quinethazone] (20 µM)	0.978	0.894	0.838	0.755	1.02 (inactive)	1.27 (inactive)	1.1 (inactive)	0.956 (inactive)	0.92 (inactive)	1.01 (inactive)	1.19 (inactive)	1.24 (inactive)
CCOc1ccccc1OC(c1ccccc1)C1CNCCO1 (centres undefined) [Reboxetine mesylate] (20 µM)	1.03	1.16	1.07	1.08	1.01 (inactive)	0.997 (inactive)	1.04 (inactive)	1.03 (inactive)	1.01 (inactive)	0.926 (inactive)	1 (inactive)	1.03 (inactive)
COc1cc(C(=O)NCc2ccc(OCCN(C)C)cc2)cc(OC)c1OC [Trimethobenzamide hydrochloride] (20 µM)	1.13	1.08	0.972	1.04	0.877 (inactive)	1.12 (inactive)	1.04 (inactive)	1.05 (inactive)	0.835 (inactive)	1.02 (inactive)	0.903 (inactive)	1.05 (inactive)
CCCNC(C)C(=O)Nc1ccccc1C (centres undefined) [Prilocaine hydrochloride] (20 µM)	0.947	0.973	1.02	0.708	1.07 (inactive)	0.934 (inactive)	1.02 (inactive)	1.01 (inactive)	1.02 (inactive)	0.993 (inactive)	0.988 (inactive)	1 (inactive)
COc1ccc(Cl)cc1C(=O)NCCc1ccc(S(=O)(=O)NC(=O)NC2CCCCC2)cc1 [Glibenclamide] (20 µM)	1.19	1	1.04	1.04	0.91 (inactive)	1.03 (inactive)	1.06 (inactive)	0.96 (inactive)	0.964 (inactive)	0.909 (inactive)	1.03 (inactive)	1.09 (inactive)
COCCCOc1cc(C[C@@H](C[C@H](N)[C@@H](O)C[C@H](C(=O)NCC(C)(C)C(N)=O)C(C)C)C(C)C)ccc1OC [Aliskiren hemifumarate] (20 µM)	1.02	0.992	1	0.808	1.06 (inactive)	1 (inactive)	1.04 (inactive)	1 (inactive)	1.02 (inactive)	1 (inactive)	0.987 (inactive)	1.05 (inactive)
CC(=O)Oc1ccc(C(c2ccc(OC(C)=O)cc2)c2ccccn2)cc1 [Bisacodyl] (20 µM)	0.976	0.978	0.993	0.731	1.06 (inactive)	0.942 (inactive)	0.988 (inactive)	0.967 (inactive)	1.02 (inactive)	1 (inactive)	0.998 (inactive)	0.954 (inactive)
CC1CCc2c(N3CCC(O)CC3)c(F)cc3c(=O)c(C(=O)O)cn1c23 (centres undefined) [Nadifloxacin] (20 µM)	0.00717	0.0576	0.316	0.383	0.5 (active)	0.0474 (active)	0.271 (active)	0.763 (inactive)	1.16 (inactive)	0.267 (active)	0.982 (inactive)	0.362 (active)
Nc1nc(Cl)nc2c1ncn2[C@H]1C[C@H](O)[C@@H](CO)O1 [Cladribine] (20 µM)	0.964	0.974	1.06	0.893	0.841 (inactive)	1.06 (inactive)	0.925 (inactive)	0.684 (inactive)	0.984 (inactive)	0.934 (inactive)	1.02 (inactive)	0.957 (inactive)
CCN(CC)C(=O)C1(c2ccccc2)CC1CN (centres undefined) [Milnacipran hydrochloride] (20 µM)	1	1.02	1.03	1.16	0.968 (inactive)	1.11 (inactive)	1.09 (inactive)	0.94 (inactive)	0.958 (inactive)	0.895 (inactive)	1.04 (inactive)	1.12 (inactive)
CC[C@H](C)[C@H](NC(=O)[C@H](Cc1ccc(O)cc1)NC(=O)[C@@H](NC(=O)[C@H](CCCN=C(N)N)NC(=O)[C@@H](N)CC(=O)O)C(C)C)C(=O)N[C@@H](Cc1cnc[nH]1)C(=O)N1CCC[C@H]1C(=O)N[C@@H](Cc1ccccc1)C(=O)O [Angiotensin II (Human) Trifluoroacetic acid salt] (20 µM)	1.02	1.03	0.987	0.979	1.01 (inactive)	1.07 (inactive)	1.09 (inactive)	0.966 (inactive)	0.983 (inactive)	0.934 (inactive)	0.994 (inactive)	1.14 (inactive)
COc1cc(NS(=O)(=O)c2ccc(N)cc2)ncn1 [Sulfamonomethoxine] (20 µM)	1.06	0.996	0.978	1.09	1.11 (inactive)	0.982 (inactive)	0.944 (inactive)	0.911 (inactive)	1.02 (inactive)	1.03 (inactive)	0.991 (inactive)	0.915 (inactive)
O=C(CO)[C@@H](O)[C@H](O)[C@H](O)CO [D(-) Fructose] (50 µM)	1.01	1.02	0.988	0.986	0.994 (inactive)	0.929 (inactive)	0.925 (inactive)	1.04 (inactive)	0.987 (inactive)	1.07 (inactive)	0.981 (inactive)	0.919 (inactive)
CC(C)NCC(O)c1ccc(O)c(O)c1 (single isomer, unassigned; (-)) [(-) Isoproterenol hydrochloride] (20 µM)	1.02	0.976	1.15	0.899	0.874 (inactive)	1.03 (inactive)	0.857 (inactive)	1 (inactive)	0.996 (inactive)	0.982 (inactive)	1.02 (inactive)	0.814 (inactive)
CC(C)OC(=O)C(C)(C)Oc1ccc(C(=O)c2ccc(Cl)cc2)cc1 [Fenofibrate] (20 µM)	1.12	1.04	1.04	1.36	0.941 (inactive)	1.03 (inactive)	1.05 (inactive)	1.03 (inactive)	0.984 (inactive)	1.03 (inactive)	1.01 (inactive)	1.05 (inactive)
CCCCNC(=N)NC(=N)N [Buformin] (20 µM)	1.02	0.988	0.986	1	1.03 (inactive)	1.05 (inactive)	0.934 (inactive)	1.01 (inactive)	1.01 (inactive)	1.03 (inactive)	1 (inactive)	0.915 (inactive)
CCOC(=O)C(C)(N)Cc1cc(I)c(Oc2cc(I)c(O)c(I)c2)c(I)c1 (centres undefined) [Etiroxate hydrochloride] (20 µM)	1.06	1.02	1.02	1.14	1.04 (inactive)	1.03 (inactive)	0.923 (inactive)	0.951 (inactive)	0.99 (inactive)	0.958 (inactive)	1 (inactive)	1.01 (inactive)
O=C(O)CSCC(=O)NC1CCSC1=O (centres undefined) [Erdosteine] (20 µM)	1.04	1.07	1.03	1.04	0.984 (inactive)	0.962 (inactive)	1.01 (inactive)	0.971 (inactive)	1 (inactive)	0.993 (inactive)	0.993 (inactive)	0.988 (inactive)
CCNC(=O)CCC/C=C\C[C@@H]1[C@@H](/C=C/[C@@H](O)CCc2ccccc2)[C@H](O)C[C@@H]1O [Bimatoprost] (20 µM)	1.07	1.06	1.02	1	1.05 (inactive)	1.02 (inactive)	0.954 (inactive)	1.02 (inactive)	1.03 (inactive)	1.04 (inactive)	0.997 (inactive)	0.919 (inactive)
C[C@@H]1CCO[C@H]2Cn3cc(C(=O)NCc4ccc(F)cc4F)c(=O)c(O)c3C(=O)N12 [Dolutegravir] (20 µM)	1.06	1.02	0.992	0.891	1.08 (inactive)	1.02 (inactive)	0.954 (inactive)	1.07 (inactive)	0.999 (inactive)	0.984 (inactive)	0.987 (inactive)	0.941 (inactive)
N#Cc1cc(NC(=O)C(=O)O)c(Cl)c(NC(=O)C(=O)O)c1 [Lodoxamide] (20 µM)	1.02	1.15	1.01	1.12	0.985 (inactive)	1.05 (inactive)	0.986 (inactive)	1.17 (inactive)	1.01 (inactive)	0.977 (inactive)	0.997 (inactive)	0.934 (inactive)
C[C@@H](NCCCc1cccc(C(F)(F)F)c1)c1cccc2ccccc12 [Cinacalcet hydrochloride] (20 µM)	0.918	1.02	1.03	1.2	0.977 (inactive)	0.995 (inactive)	0.807 (inactive)	1.11 (inactive)	1.01 (inactive)	0.693 (inactive)	0.999 (inactive)	0.946 (inactive)
